Experimental data reported in paper PMC7862700, “An all-to-all approach to the identification of sequence-specific readers for epigenetic DNA modifications on cytosine”.

How the values were obtained:
Assay in all cases: DAPPL (digital affinity profiling via proximity ligation, sequencing); 10 mM Tris-HCl pH 7.5, 50 mM NaCl, 1 mM DTT, 4% glycerol, room temperature, 30 min; GST-TFs on glutathione beads, 16-mer random dsDNA library, 0.1% formaldehyde crosslink after washing; high values mean tight binding
Conditions in all cases: protein: recombinant; tags: N-terminal GST; dsDNA, one strand shown
ERF = target: T1, ERF (Homo sapiens, UniProt P50548 1-548)
T1 sequence: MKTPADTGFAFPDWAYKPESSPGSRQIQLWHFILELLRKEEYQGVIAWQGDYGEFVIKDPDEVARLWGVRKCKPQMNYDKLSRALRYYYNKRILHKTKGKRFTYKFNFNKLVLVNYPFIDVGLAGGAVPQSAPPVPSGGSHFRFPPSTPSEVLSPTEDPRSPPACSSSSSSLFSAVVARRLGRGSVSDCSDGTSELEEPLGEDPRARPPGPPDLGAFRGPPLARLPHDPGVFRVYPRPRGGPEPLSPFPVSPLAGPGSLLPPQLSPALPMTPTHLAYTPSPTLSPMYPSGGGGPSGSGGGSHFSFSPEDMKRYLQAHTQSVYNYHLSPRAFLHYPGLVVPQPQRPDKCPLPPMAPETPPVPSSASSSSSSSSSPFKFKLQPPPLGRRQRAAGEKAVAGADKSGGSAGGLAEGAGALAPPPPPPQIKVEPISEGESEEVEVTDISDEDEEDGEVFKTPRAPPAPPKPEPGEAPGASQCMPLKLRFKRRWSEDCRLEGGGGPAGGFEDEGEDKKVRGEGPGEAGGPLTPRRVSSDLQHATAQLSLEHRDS
Procedure, shortened: (§1)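 Pools of DNA-barcoded human transcription factors, expressed in yeast as GST fusions on glutathione beads and combined with a tag-only sample, were incubated with 200 nmole of a 16-mer random double-stranded DNA library. Incubation took 30 min at room temperature in Tris/NaCl/DTT/glycerol buffer and was followed by washing, 0.1% formaldehyde crosslinking, proximity ligation (BsaI/T4 ligase, 1 h, 37 °C), PCR amplification and sequencing on an Illumina NextSeq500. Binding signal is the ratio of a hexamer's read frequency for a factor to its frequency for the tag-only sample.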

ETV3L = target: T2, ETV3L (Homo sapiens, UniProt Q6ZN32 1-361)
T2 sequence: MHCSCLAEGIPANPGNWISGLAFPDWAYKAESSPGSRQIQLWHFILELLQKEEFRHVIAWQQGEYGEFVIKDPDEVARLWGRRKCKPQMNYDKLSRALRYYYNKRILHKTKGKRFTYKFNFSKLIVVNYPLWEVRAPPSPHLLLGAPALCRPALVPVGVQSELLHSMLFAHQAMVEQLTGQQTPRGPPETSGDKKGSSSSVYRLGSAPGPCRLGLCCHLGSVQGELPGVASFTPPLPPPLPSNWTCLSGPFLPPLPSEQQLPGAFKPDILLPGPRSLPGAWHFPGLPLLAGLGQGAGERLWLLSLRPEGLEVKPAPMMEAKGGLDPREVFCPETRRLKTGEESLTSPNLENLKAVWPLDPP
Procedure, shortened: as §1

ETS2 = target: T3, ETS2 (Homo sapiens, UniProt P15036 1-469)
T3 sequence: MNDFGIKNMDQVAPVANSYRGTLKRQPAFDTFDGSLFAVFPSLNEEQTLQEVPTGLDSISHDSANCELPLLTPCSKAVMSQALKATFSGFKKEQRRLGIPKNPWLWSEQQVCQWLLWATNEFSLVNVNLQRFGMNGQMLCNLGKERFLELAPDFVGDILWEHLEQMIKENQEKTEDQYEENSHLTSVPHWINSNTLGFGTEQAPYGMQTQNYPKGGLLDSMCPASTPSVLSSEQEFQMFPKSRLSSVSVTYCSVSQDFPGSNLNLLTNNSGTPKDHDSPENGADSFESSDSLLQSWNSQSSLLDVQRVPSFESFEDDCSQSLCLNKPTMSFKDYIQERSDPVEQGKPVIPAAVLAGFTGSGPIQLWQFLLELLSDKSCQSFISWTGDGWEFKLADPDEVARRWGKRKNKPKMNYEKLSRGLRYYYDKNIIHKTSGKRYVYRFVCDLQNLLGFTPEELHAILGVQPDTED
Procedure, shortened: as §1

SPDEF = target: T4, SPDEF (Homo sapiens, UniProt O95238 1-335)
T4 sequence: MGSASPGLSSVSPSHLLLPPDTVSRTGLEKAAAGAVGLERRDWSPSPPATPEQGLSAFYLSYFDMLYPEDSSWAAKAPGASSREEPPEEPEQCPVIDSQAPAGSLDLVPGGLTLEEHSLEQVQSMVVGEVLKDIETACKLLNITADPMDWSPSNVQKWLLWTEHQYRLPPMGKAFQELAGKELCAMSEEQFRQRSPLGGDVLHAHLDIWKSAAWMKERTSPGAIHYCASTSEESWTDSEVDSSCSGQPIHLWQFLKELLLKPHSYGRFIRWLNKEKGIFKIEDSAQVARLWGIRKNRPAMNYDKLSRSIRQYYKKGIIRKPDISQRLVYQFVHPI
Procedure, shortened: as §1

ETV7 = target: T5, ETV7 (Homo sapiens, UniProt Q9Y603 1-341)
T5 sequence: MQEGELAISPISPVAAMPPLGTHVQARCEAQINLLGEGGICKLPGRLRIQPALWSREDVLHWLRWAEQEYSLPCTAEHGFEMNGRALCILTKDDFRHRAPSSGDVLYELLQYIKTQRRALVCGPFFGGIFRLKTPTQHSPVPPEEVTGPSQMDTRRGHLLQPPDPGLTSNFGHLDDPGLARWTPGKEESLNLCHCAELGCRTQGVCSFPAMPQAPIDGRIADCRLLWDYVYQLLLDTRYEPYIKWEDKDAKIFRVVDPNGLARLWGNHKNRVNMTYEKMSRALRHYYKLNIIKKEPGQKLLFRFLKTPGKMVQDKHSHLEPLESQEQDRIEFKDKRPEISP
Procedure, shortened: as §1

ELF5 = target: T6, ELF5 (Homo sapiens, UniProt Q9UKW6-2 1-255)
T6 sequence: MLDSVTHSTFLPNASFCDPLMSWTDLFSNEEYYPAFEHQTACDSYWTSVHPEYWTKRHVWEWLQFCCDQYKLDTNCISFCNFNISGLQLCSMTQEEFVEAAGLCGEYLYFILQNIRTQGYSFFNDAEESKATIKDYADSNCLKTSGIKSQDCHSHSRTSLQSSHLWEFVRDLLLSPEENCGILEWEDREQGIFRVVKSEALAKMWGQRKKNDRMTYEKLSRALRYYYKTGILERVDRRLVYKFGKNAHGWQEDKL
Procedure, shortened: as §1

ETV3 = target: T7, ETV3 (Homo sapiens, UniProt P41162-2 1-143)
T7 sequence: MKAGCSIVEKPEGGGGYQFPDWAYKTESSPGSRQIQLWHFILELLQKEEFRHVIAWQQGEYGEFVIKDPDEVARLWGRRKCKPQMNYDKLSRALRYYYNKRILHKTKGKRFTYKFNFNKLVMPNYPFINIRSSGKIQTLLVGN
Procedure, shortened: as §1

ETV6 = ETV6 (Homo sapiens, UniProt P41212 1-452)
Sequence of ETV6 (P41212 whole entry): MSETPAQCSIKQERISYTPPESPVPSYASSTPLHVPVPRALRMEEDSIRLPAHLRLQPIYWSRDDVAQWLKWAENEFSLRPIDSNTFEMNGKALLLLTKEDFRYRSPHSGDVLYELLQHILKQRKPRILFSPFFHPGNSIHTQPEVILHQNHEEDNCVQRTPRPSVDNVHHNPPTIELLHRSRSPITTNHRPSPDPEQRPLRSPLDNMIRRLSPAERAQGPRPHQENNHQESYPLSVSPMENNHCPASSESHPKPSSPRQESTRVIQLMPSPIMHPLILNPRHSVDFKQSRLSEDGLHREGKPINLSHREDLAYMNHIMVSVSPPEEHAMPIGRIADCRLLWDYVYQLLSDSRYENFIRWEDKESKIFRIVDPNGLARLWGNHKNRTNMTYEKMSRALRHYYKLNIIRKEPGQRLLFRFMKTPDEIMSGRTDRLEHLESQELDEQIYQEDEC
Procedure, shortened: as §1

| Sequence | binding signal (ERF) | binding signal (ETV3L) | binding signal (ETS2) | binding signal (SPDEF) | binding signal (ETV7) | binding signal (ELF5) | binding signal (ETV3) | binding signal (ETV6) |
| --- | --- | --- | --- | --- | --- | --- | --- | --- |
| TTGCTT | 1.18 fold enrichment (6-mer frequency, TF over GST control) | 1.28 fold enrichment (6-mer frequency, TF over GST control) | 1.19 fold enrichment (6-mer frequency, TF over GST control) | 1.28 fold enrichment (6-mer frequency, TF over GST control) | 1.45 fold enrichment (6-mer frequency, TF over GST control) | 1.29 fold enrichment (6-mer frequency, TF over GST control) | 1.43 fold enrichment (6-mer frequency, TF over GST control) | 1.28 fold enrichment (6-mer frequency, TF over GST control) |
| TAATCA | 1.09 fold enrichment (6-mer frequency, TF over GST control) | 1.12 fold enrichment (6-mer frequency, TF over GST control) | 1.14 fold enrichment (6-mer frequency, TF over GST control) | 1.11 fold enrichment (6-mer frequency, TF over GST control) | 1.1 fold enrichment (6-mer frequency, TF over GST control) | 1.08 fold enrichment (6-mer frequency, TF over GST control) | 1.15 fold enrichment (6-mer frequency, TF over GST control) | 1.18 fold enrichment (6-mer frequency, TF over GST control) |
| CCTACT | 1.7 fold enrichment (6-mer frequency, TF over GST control) | 1.53 fold enrichment (6-mer frequency, TF over GST control) | 1.7 fold enrichment (6-mer frequency, TF over GST control) | 1.49 fold enrichment (6-mer frequency, TF over GST control) | 1.35 fold enrichment (6-mer frequency, TF over GST control) | 1.82 fold enrichment (6-mer frequency, TF over GST control) | 1.77 fold enrichment (6-mer frequency, TF over GST control) | 1.73 fold enrichment (6-mer frequency, TF over GST control) |
| CCCCTC | 1.43 fold enrichment (6-mer frequency, TF over GST control) | 1.4 fold enrichment (6-mer frequency, TF over GST control) | 1.33 fold enrichment (6-mer frequency, TF over GST control) | 1.33 fold enrichment (6-mer frequency, TF over GST control) | 1.24 fold enrichment (6-mer frequency, TF over GST control) | 1.24 fold enrichment (6-mer frequency, TF over GST control) | 1.28 fold enrichment (6-mer frequency, TF over GST control) | 1.28 fold enrichment (6-mer frequency, TF over GST control) |
| TAGTGG | 1.18 fold enrichment (6-mer frequency, TF over GST control) | 1.15 fold enrichment (6-mer frequency, TF over GST control) | 1.28 fold enrichment (6-mer frequency, TF over GST control) | 1.1 fold enrichment (6-mer frequency, TF over GST control) | 1.17 fold enrichment (6-mer frequency, TF over GST control) | 1.12 fold enrichment (6-mer frequency, TF over GST control) | 1.1 fold enrichment (6-mer frequency, TF over GST control) | 1.16 fold enrichment (6-mer frequency, TF over GST control) |
| TTACCT | 1.22 fold enrichment (6-mer frequency, TF over GST control) | 1.22 fold enrichment (6-mer frequency, TF over GST control) | 1.32 fold enrichment (6-mer frequency, TF over GST control) | 1.18 fold enrichment (6-mer frequency, TF over GST control) | 1.36 fold enrichment (6-mer frequency, TF over GST control) | 1.28 fold enrichment (6-mer frequency, TF over GST control) | 1.17 fold enrichment (6-mer frequency, TF over GST control) | 1.23 fold enrichment (6-mer frequency, TF over GST control) |
| CTGATT | 1.21 fold enrichment (6-mer frequency, TF over GST control) | 1.26 fold enrichment (6-mer frequency, TF over GST control) | 1.26 fold enrichment (6-mer frequency, TF over GST control) | 1.21 fold enrichment (6-mer frequency, TF over GST control) | 1.24 fold enrichment (6-mer frequency, TF over GST control) | 1.19 fold enrichment (6-mer frequency, TF over GST control) | 1.17 fold enrichment (6-mer frequency, TF over GST control) | 1.17 fold enrichment (6-mer frequency, TF over GST control) |
